Compounds with a hit are over-represented: about 21% of the library has one in this group of screens.
CHX counter – affects cycloheximide protein synthesis inhibition readout, counter-screen. max response, %. cell reporter, cycloheximide protein synthesis inhibition counterscreen. 300,000 compounds, 12% hits. AID 2314; in the data active = max response mostly above about 13%, no sharp cut-off; inactive = mostly below about 14%; also: read at 38.3 µM for the half of the compounds with a filed dose; 0% is about no effect
Shiga inhibitor – blocks Shiga toxin action in Vero cells; Vero cells, Shiga toxin protein synthesis inhibition reporter; 290,000 compounds, 9.2% hits; inhibition, % at 38.7 µM; in the data active = inhibition mostly above about 28%, no sharp cut-off; inactive = mostly below about 43%; also: 0% is about no effect
Pf growth 96h – inhibits malaria parasite growth, 96 h | AID 504834 | 320,000 compounds, 6.9% hits | Potency, µM (top dose mostly 28.7 µM), for the others: top-dose activity change, negative = inhibition, hits mostly inhibitors | P. falciparum luciferase reporter growth, 96 h; also: potency is read from the fitted curve at half-maximal effect; % is scaled to controls: 0 for no effect and ±100 for the full control effect
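Two parasite generations (96 h, 37 C, 5% CO2) of compound exposure in infected erythrocytes (0.05% parasitemia, 2% hematocrit). Luciferase-reporter P. falciparum; decreased luminescence indicates inhibited growth, aimed at apicoplast-acting delayed death.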
Pf growth 48h – P. falciparum growth inhibition at 48 hours (one generation); P. falciparum luciferase growth in erythrocytes, 48 h; Potency, µM (titrated, usually from 28.7 µM), for the others: top-dose activity change, negative = inhibition, most hits filed as inhibitors; 310,000 compounds, 5.9% hits; also: potency is read from the fitted curve at half-maximal effect; % is scaled to controls: 0 for no effect and ±100 for the full control effect
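Growth was read as firefly luciferase luminescence after a 48 h, 37 C, 5% CO2 exposure of compounds to reporter-bearing P. falciparum cultures (0.1% parasitemia, 2% hematocrit final) in Albumax-supplemented RPMI 1640.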
HCV inhibitor – inhibitors of hepatitis C virus infection; Huh7.5.1 HCVcc-Cre infection, luciferase reporter, 44 h; Potency, µM (highest dose often 41.8 µM), for the others: at the highest dose activity change, negative = inhibition, most hits filed as inhibitors; 340,000 compounds, 3.4% hits; also: potency is read from the fitted curve at half-maximal effect; % is scaled to controls: 0 for no effect and ±100 for the full control effect
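Seed cells (1,000/well) for 4 h; treat with compound and infect with HCVcc-Cre, moi about 0.5. Incubate 44 h, then detect luciferase activity.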
AMA1-RON2 inh – AMA1-RON2 (P. falciparum) interaction inhibition | AlphaScreen AMA1-biotinylated RON2 peptide binding | Potency, µM (series often up to 58.2 µM), for the others: at the highest dose activity change, negative = inhibition, hits mostly inhibitors | 360,000 compounds, 0.2% hits;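 also: potency is read from the fitted curve at half-maximal effect; 0% = vehicle wells and -100% = peptide control; nearly all actives have a fitted effect of over 45% in size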
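AMA1 (3D7) with his tag at 25 nM final met compounds first, then biotinylated RON2 peptide at 25 nM; detection used donor plus acceptor beads, 10 µg/mL apiece, read by AlphaScreen after 30 min at room temperature.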
* = called active by the depositor; ? = inconclusive; · = no result shown; [ ] = dose if it differs, or a comment. Unless noted, calls follow the shape of the dose curve; as a rule, active = well fitted curve in the direction sought with a large enough effect; inconclusive = small, poorly fitted or top-dose-only effect, or another doubt; inactive = no such curve, though single readings can be large; an effect the other way counts as inactive or inconclusive.

SMILES	CHX counter	Shiga inhibitor	Pf growth 96h	Pf growth 48h	HCV inhibitor	AMA1-RON2 inh
CC(=O)N(CC1CCCO1)c1nnc(-c2ccccn2)s1 (centres undefined)	22.4	42.0	-5.9%	37.8%	-13.0%	24.6%
O=C(N/C(=C/c1ccc(F)cc1)C(=O)N1CCCC1)c1ccccc1	-2.8	4.7	32.8%	0.0%	-5.2%	0.0%
O=C(Nc1ccccc1F)NC1CC1	23.0	52.1*	80.8%	10.9%	-3.1%	5.9%
O=C(NCCCN1CCCC1)c1ccc(CSCc2cccc(Cl)c2)o1	-2.2	-17.5	?	·	10µM*	-7.5%
O=C(O)c1cccc(NC(=S)NC(=O)c2ccc(-c3ccc(Cl)cc3)o2)c1	21.5	100.5*	324.1%	53.6%	19.9%	31.7%
COC(=O)C1=C(CCc2ccccc2)NC(=O)NC1c1ccc(Br)cc1 (centres undefined)	-1.9	-0.5	13.1µM*	14.5%	?	0.5%
O=C(Oc1ccc2ccccc2c1)c1ccco1	20.0*	33.3	-9.0%	1.4%	13.2%	1.7%
Cc1cccc(NC2=CC(=O)CC(C)(C)C2)c1C	-2.5	-34.6	-23.5%	3.3%	16.3%	-10.2%
COc1cccc(COC(=O)c2cc(S(=O)(=O)N3CCCCC3)ccc2N2CCOCC2)c1OC	·	·	?	6.57µM*	-24.0%	5.4%
CCOC(=O)c1c(C)oc2c1c(C(c1cccnc1)N1CCOCC1)c(O)c1ccccc12 (centres undefined)	49.4*	123.1*	149.6%	77.1%	?	-16.5%
CCOc1cc(/C=N/NC(=O)C(O)(c2ccccc2)c2ccccc2)ccc1OC(=O)c1ccco1	·	·	·	·	-22.7%	-3.2%
O=C(COc1cc2oc(=O)c3c(c2cc1Cl)CCC3)NCCCn1ccnc1	-3.6	-0.8	?	-2.9%	?	-3.1%
C[C@@H]1CN([C@H](C)CO)C(=O)c2cc(Br)cnc2O[C@@H]1CN(C)C(=O)Nc1ccccc1	·	·	·	·	·	4.2%
O=C(c1ccco1)N1CCN(Cc2ccccc2Br)CC1	34.1*	56.2*	?	-10.7%	20.3%	-10.6%
CC(C)(C)Nc1c(-c2ccc(O)cc2)nc2ccc(Cl)cn12	-9.3	-22.5	16.2%	10.4µM*	2.6%	-11.5%
CCc1cc(=O)oc2c3c(cc(OCC(=O)NCCN4CCOCC4)c12)OC(C)(C)CC3	-2.9	-2.3	9.28µM*	?	?	-1.0%
Cc1cn(CC(=O)NCCN2CCOCC2)c(=O)[nH]c1=O	·	·	·	·	12.8%	-2.8%
Cc1ccsc1/C=N/NC(=O)c1ccccn1	62.2*	47.2*	24.3%	180.1%	29.3%	66.8%
CCc1nnc(NC(=O)c2ccc(Cl)nc2)s1	32.1*	75.0*	60.6%	26.5%	-4.5%	0.0%
O=S(=O)(c1ccc(SCCOc2ccc(Br)cc2)nc1)N1CCCC1	·	·	?	?	5.62µM*	-1.8%
Cc1ccc(S(=O)(=O)CC(=O)c2cc(C)c(O)c(C)c2)cc1	4.6	1.8	1.5%	24.6%	17.0%	-14.8%
COc1cc(/C=C(\C#N)c2nc(-c3cc4ccccc4oc3=O)cs2)ccc1O	-3.2	2.8	?	-15.9%	?	4.5%
COC(=O)/C=C/c1ccc(C(=O)NCC(=O)N[C@@H](CCC(=O)OC)C(=O)N[C@@H](CC(C)C)C(N)=O)cc1	-0.3	-5.3	·	·	·	·
CCCCNC(=O)c1onc(CS(=O)(=O)c2ccccn2)c1C(=O)NCCCC	·	·	14.7µM*	?	0.4%	0.9%
Clc1ccc2nc(-c3ccccc3)cn2c1	34.5*	44.4*	-21.9%	208.8%	-6.8%	-8.6%
CN1c2ccccc2C(C)(C)C12C=Cc1cc(O)ccc1O2 (centres undefined)	20.6*	54.4	?	?	5.62µM*	?
CCN1CCC(O)(C#Cc2ccccc2)CC1	-0.9	-3.9	-1.7%	-0.6%	7.1%	18.8%
N#Cc1c(N)nc2c(c1-c1ccccc1)CCC2	19.9	28.6	34.1%	1.4%	?	-9.4%
CCc1ccc(Nc2n[n+](-c3ccccc3)c(-c3cc(OC)c(OC)cc3Br)s2)cc1	2.0	-9.4	11.7µM*	?	?	63.4%
CCCC/C=C/[C@@H](c1ccccc1)C1COC(=O)CC1O (some centres undefined)	2.0	3.0	·	·	·	·
